Reference: the antibiotic and cytotoxicity screens of Wong et al. (2023)
Hit rate of the full screen: of about 39,000 compounds, about 3,300 (8.5%) were called active. Shown is part of a subset that was picked to be rich in actives.

Tested on: HepG2
Assay: cytotoxicity call (relative viability < 0.9)
Conditions: 10 µM

Row | SMILES | cytotoxicity call
1 | C[C@H]1CCCCO[C@H](CN(C)C(=O)Nc2ccc(F)cc2)[C@@H](C)CN([C@@H](C)CO)C(=O)c2cc(NS(=O)(=O)c3ccccc3)ccc2O1 | inactive
2 | COc1ccc2c3c(n(c2c1)C)[C@@H](CO)N(C[C@]13CCN(CC1)C(=O)c1cnccn1)C(=O)c1cnccn1 | inactive
3 | C[C@@H]1CN([C@H](C)CO)C(=O)c2cccc(NS(C)(=O)=O)c2O[C@@H]1CN(C)C(=O)Nc1ccccc1 | inactive
4 | C[C@@H]1CCCCO[C@@H](CN(C)C(=O)Nc2ccc(F)cc2)[C@@H](C)CN([C@H](C)CO)C(=O)c2cc(NC(=O)c3ccncc3)ccc2O1 | inactive
5 | Cc1noc(C)c1NC(=O)N(C)C[C@H]1OCCCC[C@@H](C)Oc2ccc(NC(=O)NC3CCCCC3)cc2C(=O)N([C@@H](C)CO)C[C@H]1C | inactive
6 | S=c1cc(-c2ccccc2)oc(-c2ccccc2)c1 | active
7 | C[C@H]1CN([C@@H](C)CO)S(=O)(=O)c2ccc(-c3cccc(C(=O)N(C)C)c3)cc2O[C@@H]1CN(C)C(=O)Cc1ccccn1 | inactive
8 | C[C@@H]1CN([C@@H](C)CO)C(=O)c2cc(NC(=O)NC3CCCCC3)ccc2O[C@@H](C)CCCCO[C@H]1CN(C)S(=O)(=O)c1cccs1 | inactive
9 | N[C@@H](Cn1ccc(=O)n(Cc2ccccc2C(=O)O)c1=O)C(=O)O | inactive
10 | O=c1cc(Cl)[nH]c(=O)[nH]1 | inactive
11 | COCCOC(=O)N1C(=O)[C@@]2(c3cc(C#CCNC(N)=O)ccc31)[C@H](c1ccc(O)cc1)N1[C@H](c3ccccc3)[C@H](c3ccccc3)OC(=O)[C@H]1[C@@H]2C(=O)N1CCc2cc(OC)c(OC)cc2C1 | inactive
12 | O=C(CCCCCNC(=O)OC[C@H]1C(=O)O[C@@H](Cc2ccccc2)[C@H]2[C@H]3C(=CC(=O)[C@@H]3C3CC3)CN21)NO | inactive
13 | C[C@@H]1CN([C@@H](C)CO)S(=O)(=O)c2ccc(Br)cc2O[C@@H]1CN(C)CC1CCOCC1 | inactive
14 | C/C=C/C(=O)c1cc(Cl)ccc1O | inactive
15 | Cc1noc(C)c1S(=O)(=O)N(C)C[C@@H]1OCCCC[C@@H](C)Oc2ccc(NC(=O)Nc3ccc(C(F)(F)F)cc3)cc2C(=O)N([C@H](C)CO)C[C@@H]1C | inactive
16 | CC(=O)N1[C@@H]2Cn3c(ccc(-c4ccccc4)c3=O)[C@H]1[C@@H](C(=O)N1CCN(C)CC1)[C@@H]2CO | inactive
17 | Cc1noc(C)c1NC(=O)Nc1ccc2c(c1)C(=O)N([C@@H](C)CO)C[C@@H](C)[C@@H](CN(C)Cc1ccc(Cl)c(Cl)c1)OCCCC[C@@H](C)O2 | active
18 | CC(C)NC(=O)Nc1ccc2c(c1)CC(=O)N([C@H](C)CO)C[C@@H](C)[C@@H](CN(C)Cc1ccc(Oc3ccccc3)cc1)O2 | active
19 | C[C@H]1CCCCO[C@@H](CN(C)C(=O)Nc2ccc(C(F)(F)F)cc2)[C@@H](C)CN([C@@H](C)CO)C(=O)c2cc(NC(=O)Cc3ccccc3)ccc2O1 | inactive
20 | CC(C)NC(=O)Nc1ccc2c(c1)CC(=O)N([C@@H](C)CO)C[C@H](C)[C@@H](CN(C)Cc1ccc3c(c1)OCO3)O2 | inactive
21 | C[C@@H]1CN([C@@H](C)CO)C(=O)c2cccc(NC(=O)c3nc4ccccc4s3)c2O[C@H]1CN(C)C(=O)Nc1ccc(C(F)(F)F)cc1 | active

Row | SMILES | cytotoxicity call
22 | C[C@@H]1CCCCO[C@@H](CN(C)C(=O)C2CCCCC2)[C@H](C)CN([C@H](C)CO)C(=O)c2cc(NC(=O)Cc3ccccc3)ccc2O1 | inactive
23 | C[C@H]1CN([C@@H](C)CO)C(=O)c2cc(NS(=O)(=O)c3ccc(F)cc3)ccc2O[C@@H]1CN(C)CC1CC1 | inactive
24 | C[C@H](CO)N1C[C@H](C)[C@@H](CN(C)Cc2ccc(C(=O)Nc3ccccc3N)cc2)Oc2c(NC(=O)Nc3ccc4c(c3)OCO4)cccc2C1=O | inactive
25 | CON=C(C(=O)NC1C(=O)N2C(C(=O)[O-])=C(COC(N)=O)CSC12)c1ccco1.[Na+] (centres undefined) | inactive
26 | CN(C)C(=O)Cn1c(=O)oc2ccccc21 | inactive
27 | Cc1noc(C)c1S(=O)(=O)Nc1ccc2c(c1)CC(=O)N([C@@H](C)CO)C[C@H](C)[C@H](CN(C)S(=O)(=O)c1ccc(Cl)cc1)O2 | inactive
28 | C[C@@H]1CN([C@@H](C)CO)S(=O)(=O)c2ccc(C#CCN(C)C)cc2O[C@H]1CN(C)S(=O)(=O)c1cccc(F)c1 | inactive
29 | C[C@@H]1CN([C@H](C)CO)C(=O)c2cc(NC(=O)Nc3ccc(F)cc3)ccc2O[C@@H]1CN(C)CC1CCCCC1 | inactive
30 | C[C@@H]1CCCCO[C@@H](CN(C)S(=O)(=O)c2ccc(Cl)cc2)[C@H](C)CN([C@H](C)CO)C(=O)c2cc(NC(=O)NC3CCCCC3)ccc2O1 | active
31 | C[C@@H]1CCCCO[C@@H](CN(C)C(=O)Nc2ccc(C(F)(F)F)cc2)[C@H](C)CN([C@H](C)CO)C(=O)c2cc(N(C)C)ccc2O1 | active
32 | C[C@@H]1CN([C@H](C)CO)C(=O)c2cc(NC(=O)Nc3ccccc3)ccc2O[C@@H](C)CCCCO[C@@H]1CN(C)C(=O)C1CCCCC1 | inactive
33 | N[C@@H](CCc1ccccc1Cl)c1ccc2c(c1)OCCO2 | active
34 | C[C@@H]1CCCCO[C@@H](CN(C)S(=O)(=O)c2ccc(Cl)cc2)[C@@H](C)CN([C@H](C)CO)C(=O)c2cc(NC(=O)C3CCCCC3)ccc2O1 | inactive
35 | COc1ccc(CC[C@@H](OC(=O)[C@H]2CCCCN2C(=O)Cc2ccccc2)c2cccc(OCC(=O)O)c2)cc1OC | active
36 | CC(C)NC(=O)N[C@H]1CC[C@H](CCN)O[C@H]1CO | inactive
37 | C[C@@H]1CN([C@@H](C)CO)C(=O)c2cc(NS(=O)(=O)c3cccs3)ccc2O[C@H]1CN(C)S(C)(=O)=O | inactive
38 | Cc1ccc(S(=O)(=O)Nc2ccc3c(c2)CC(=O)N([C@@H](C)CO)C[C@H](C)[C@@H](CN(C)Cc2ccc(-c4ccccc4)cc2)O3)cc1 | inactive
39 | CCCN(C)C[C@H]1OCCCC[C@H](C)Oc2ccc(NC(=O)Nc3ccc(F)cc3)cc2C(=O)N([C@@H](C)CO)C[C@H]1C | inactive
40 | C[C@H](CO)N1C[C@H](C)[C@@H](CN(C)C(=O)Nc2ccc(F)cc2)OCCCC[C@H](C)Oc2ccc(NC(=O)Nc3ccc(C(F)(F)F)cc3)cc2C1=O | inactive
41 | CC(C)N=c1cc2n(-c3ccc(Cl)cc3)c3ccccc3nc-2cc1Nc1ccc(Cl)cc1 | active
42 | C[C@H]1CN([C@@H](C)CO)C(=O)CCCn2nncc2CO[C@H]1CN(C)Cc1ccc2c(c1)OCCN2C | inactive

Row | SMILES | cytotoxicity call
43 | CCCNC(=O)C[C@H]1CC[C@@H]2[C@H](COc3ccc(NC(=O)c4ccc5c(c4)OCO5)cc3C(=O)N2C)O1 | inactive
44 | C[C@@H]1CN([C@@H](C)CO)C(=O)Cc2cc(NC(=O)CCCCCC(=O)Nc3ccccc3N)ccc2O[C@H]1CN(C)Cc1ccc(-c2ccccc2)cc1 | inactive
45 | CC(C)NC(=O)N(C)C[C@H]1Oc2ccc(NC(=O)Cn3cnnn3)cc2CC(=O)N([C@H](C)CO)C[C@H]1C | inactive
46 | C[C@@H]1CN([C@H](C)CO)C(=O)c2cc(NC(=O)Cc3ccccc3)ccc2O[C@@H](C)CCCCO[C@H]1CN(C)C(=O)Nc1ccccc1 | active
47 | C[C@H](CO)N1C[C@H](C)[C@@H](CN(C)C(=O)Nc2ccc(F)cc2)OCCCC[C@H](C)Oc2ccc(NS(=O)(=O)c3ccc(Cl)cc3)cc2C1=O | inactive
48 | C[C@H]1CN([C@@H](C)CO)C(=O)c2cccc(NC(=O)c3ccc(-c4nccs4)cc3)c2O[C@H]1CN(C)S(C)(=O)=O | inactive
49 | COc1ccc2c3c([nH]c2c1)[C@@H](CO)N(Cc1ccc(cc1)Cl)C[C@]13CCN(CCc2ccccc2)CC1 | active
50 | Cn1cnc(S(=O)(=O)N2C[C@@H](O)COC[C@H]3O[C@H](CC(=O)NCc4ccc(F)cc4)CC[C@@H]32)c1 | inactive
51 | C[C@@H]1CN([C@H](C)CO)C(=O)c2cc(NC(=O)Nc3ccccc3)ccc2O[C@@H](C)CCCCO[C@@H]1CN(C)Cc1ccc2c(c1)OCO2 | inactive
52 | C[C@@H]1CCCCO[C@H](CN(C)S(=O)(=O)c2cccs2)[C@@H](C)CN([C@H](C)CO)C(=O)c2cc(NS(=O)(=O)c3ccc(Cl)cc3)ccc2O1 | inactive
53 | CCS(=O)(=O)N1C[C@]2(CCN(CC2)C(=O)c2cccnc2)c2c(n(c3cc(ccc23)OC)C)[C@@H]1CO | inactive
54 | C[C@H](CO)N1C[C@H](C)[C@H](CN(C)C)Oc2cc(C#C[C@@H](C)O)ccc2S1(=O)=O | inactive
55 | C[C@@H]1CN([C@@H](C)CO)C(=O)Cc2cc(NC(=O)Nc3ccc(C(F)(F)F)cc3)ccc2O[C@H]1CN(C)C(=O)Nc1cccc2ccccc12 | inactive
56 | CO[C@H]1CN(C)C(=O)c2ccc(NC(=O)C3CC3)cc2OC[C@@H](C)N(C(=O)C2CCOCC2)C[C@H]1C | inactive
57 | COCCOC(=O)N1C(=O)[C@@]2(c3cc(C#CC4=CCCCC4)ccc31)[C@H](c1ccccc1OCCO)N1[C@H](c3ccccc3)[C@H](c3ccccc3)OC(=O)[C@H]1[C@@H]2C(=O)N1CCCCCCC1 | inactive
58 | C[C@H]1CN([C@@H](C)CO)C(=O)Cc2cc(NC(=O)c3ccncc3)ccc2O[C@H]1CN(C)Cc1ccc(Oc2ccccc2)cc1 | inactive
59 | COc1ccc(S(=O)(=O)Nc2ccc3c(c2)C(=O)N([C@H](C)CO)C[C@H](C)[C@@H](CN(C)C(=O)Nc2cccc4ccccc24)O3)cc1 | inactive
60 | CN1C(=O)c2cc(NC(=O)C3CCCC3)ccc2OC[C@H]2O[C@H](CC(=O)NCCc3ccncc3)CC[C@@H]21 | inactive
61 | COc1ccccc1S(=O)(=O)N(C)C[C@@H]1Oc2cc(C#CCC(C)C)ccc2S(=O)(=O)N([C@@H](C)CO)C[C@H]1C | inactive
62 | C[C@@H]1CN([C@@H](C)CO)C(=O)c2cc(NC(=O)CCC(F)(F)F)ccc2O[C@@H](C)CCCCO[C@@H]1CN(C)C(=O)Nc1cccc2ccccc12 | inactive
